The whole screen tested about 2,100 compounds, of which about 300 (14%) were called active. Roughly 2% stayed inconclusive and do not appear here.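 The calls were made as follows: active = every replicate test run called active, with the signal falling and half-maximal concentration within twice the top valid dose; inconclusive = the replicate test runs disagree in their calls; inactive = every test run inactive, including effects in the opposite direction.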 The list is a sample of the results. Potency and affinity values are given separately.
test: inhibitors of PGC1a acetylation in cells, dose response, cell-based, cherry-picked samples (AID 720514); conditions: U2OS PGC1a acetylation, AlphaLISA, overnight; series mostly up to 19.5 µM; activity change, negative = inhibition: at the top concentration;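 also: 0% = neutral control wells and -100% = positive control wells; actives lower the acetylation signal so they count as inhibitors of PGC1a acetylation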

Activity change, negative = inhibition, inactive:
CC1=CC(C)(C)N2C(=O)C3(SCC(=O)N3c3ccc(F)cc3)c3cc(C)cc1c32 (configuration not stated) 65.8%, NC(=O)Cn1cc(C(=O)c2cccs2)c2ccccc21 101%, C[C@@H]1CN([C@@H](C)CO)C(=O)c2c(c3ccccc3n2C)-c2ccccc2CO[C@@H]1CN(C)C(=O)c1ccc(F)cc1 154% [at 21 µM], O=S(=O)(NCc1ccccc1Br)c1ccccc1Br 43.5%, COCCN(C)Cc1nc(C(c2ccccc2)c2ccccc2)no1 41.6%, Cc1cc(C(F)(F)F)n(-c2nc(C(=O)NNS(=O)(=O)c3ccccc3[N+](=O)[O-])cs2)n1 65.3%, O=C(NCCC1=CCCCC1)c1coc(=O)c(Br)c1 27.7%, O=C(NCc1cccnc1)c1ccc(NC(=O)c2cccc([N+](=O)[O-])c2)cc1 327%, COc1cc(/C=C2\SC(=O)NC2=O)ccc1Oc1ccc([N+](=O)[O-])cn1 54%, COc1ccc(CN2CCn3ncc(C(=O)Nc4ccccc4)c3C2=O)cc1 30.6%, COc1ccc(C#Cc2c(-c3ccccc3)n(-c3ccccc3)c3ccc(CO)cc23)cc1 101%, CC12CCC(C1)C(C)(C)C2NS(=O)(=O)c1ccc(F)cc1 (configuration not stated) 96.9%, COc1ccc(NC(=O)c2sccc2SCc2cccc(C(F)(F)F)c2)cc1 93.2%, O=C(Cn1c(CN2CCCCC2)nc2ccccc2c1=O)Nc1ccccc1 59.2%, COc1ccc(Cn2nnnc2C(C(C)C)N(Cc2ccco2)Cc2cccs2)cc1 (configuration not stated) 116%, COc1ccc(S(=O)(=O)N(C)CC(=O)Nc2cccc(C(C)=O)c2)cc1Cl 89.1%, COc1cccc(C(=O)/C=C/c2ccc(OCC#N)c(OC)c2)c1 44.8% [at 10 µM], COc1ccc(S(=O)(=O)NNC(=O)c2csc(-n3nc(C)cc3C(F)(F)F)n2)cc1 46.5% [at 10 µM], COc1ccc(Nc2nnc(-c3ccc(C(=O)NCCO)cc3)c3ccccc23)cc1 89.6%, Cn1ncc(Cl)c1C(=O)Nc1sc2c(c1C(N)=O)CCC2 44.2% [at 10 µM], N#Cc1cccc(C(c2nnnn2C2CCCC2)N2CCCCCC2)c1 (configuration not stated) 81.4%, Cc1c(C(=O)N2CCN(c3ccccn3)CC2)sc2ncnc(N3CCN(c4ccccc4)CC3)c12 34.3%, COc1cc(NC(=O)c2cccs2)c(OC)cc1NC(=O)CCC(=O)Nc1ccc2ncccc2c1 202% [at 10 µM], O=C(Nc1ccc(F)cc1F)N1CCCN(c2ccc([N+](=O)[O-])cn2)CC1 107%, Cc1ccc(CC(=O)N2CCN(c3ccc([N+](=O)[O-])cc3)CC2)cc1 228%, CS(=O)(=O)N(CC(=O)N1CCN(c2ccccc2)CC1)c1cccc(Br)c1 51.7%, Cc1ccc(OCC(=O)NCCCNC(=O)c2cccnc2)cc1C 201% [at 10 µM], O=C(COc1ccc(Cl)cc1)NCCCNC(=O)c1cccnc1 238% [at 10 µM], Cc1cc2oc(=O)cc(CN3CCC(C)CC3)c2cc1C 50.6%, O=C(CN1CCC(n2nnc3ccccc32)CC1)NCc1cccs1 118%, C=CCNC(=O)c1ccc(CN2CCC(Cc3ccccc3)CC2)cc1 29.6%, Cc1cc(C(=O)NNS(=O)(=O)c2ccc(F)cc2)nn1C(C)(C)C 430% [at 10 µM], COc1cc(CN2[C@@H]3CNC[C@H]2C3c2ccc(-c3ccccc3)cc2)cc(OC)c1 (some centres not stated) 44.3%, CCOc1ccc(NC2c3ccccc3C(=O)N2Cc2ccc3c(c2)OCO3)cc1 (configuration not stated) 38.7%, COc1ccc(CCCNC(=O)C2(C)Cc3c(-c4ccc5c(c4)OCO5)ccnc3O2)cc1 (configuration not stated) 25%, O=C(c1ccccc1Nc1ccc(SC(F)F)cc1)N1CCCCCC1 61.7%, Cc1cccc(Nc2nnc(-c3ccc(C(=O)N4C[C@H]5C[C@H](C4)c4cccc(=O)n4C5)cc3)c3ccccc23)c1 64.7%, COC(=O)[C@H](Cc1ccccc1)N(C)S(=O)(=O)c1cccc(S(=O)(=O)N(C)[C@@H](Cc2ccccc2)C(=O)OC)c1 47.9%, Cc1csc(NC(=O)NC2(C(F)(F)F)Oc3ccccc3O2)n1 85.6% [at 10 µM], O=C(Nc1cccc(C(F)(F)F)c1)c1sc(Cl)nc1C(F)(F)F 62.9%, Cc1cccc(C)c1OC1(c2ccccc2)OC(=O)c2ccccc21 (configuration not stated) 94.7%, O=C(CCn1nnc2ccccc21)Nc1nnc(Cc2ccccc2)s1 87.3%, O=S(=O)(NC12CC3CC(CC(C3)C1)C2)c1ccc(F)cc1 47.5%, O=C(CSc1nnc(Cn2cnc3ccccc32)o1)c1ccccc1 172%, CCOc1ccc(-c2nnn(CC#N)n2)cc1OC 186% [at 10 µM], Cc1cc(C)c2oc(C(=O)N(Cc3ccccc3)c3ccccn3)cc(=O)c2c1 44.6%, Cc1ccc(NC(=O)CN(C)S(=O)(=O)c2cccs2)c(Br)c1 48.4%, N#C/C(=C(/O)c1ccco1)c1nc2ccccc2[nH]1 286%, COc1ccc(-c2c(-c3cc(OC)cc(OC)c3)n(C)c3ccc(-c4cnc(N)nc4)cc23)cc1 119%, Cc1cc(S(=O)(=O)c2ccc([N+](=O)[O-])cn2)ccc1Br 105% [at 10 µM], O=C(NCCC1CCCCN1S(=O)(=O)c1cccs1)C(=O)Nc1ccc(F)cc1F (configuration not stated) 81.8%, O=C(Cc1ccccn1)NCC[C@@H]1CC[C@H](NC(=O)Nc2ccc(C(F)(F)F)cc2)[C@H](CO)O1 -0.998%, O=C(Cc1ccccn1)NCC[C@H]1CC[C@H](NC(=O)Nc2ccc(C(F)(F)F)cc2)[C@H](CO)O1 12.7% [at 21 µM], CCOC(=O)C(Cc1ccc(NC(=O)/C(=C\c2ccccc2)NC(=O)c2ccccc2)cc1)N1C(=O)c2ccccc2C1=O (configuration not stated) 39.8%, O=C(NCc1cccs1)C1Cc2c(-c3ccc(Cl)cc3)ccnc2O1 (configuration not stated) 95.1%, C[n+]1c2n(c3ccccc31)N=C(c1cc(C(C)(C)C)c(O)c(C(C)(C)C)c1)CS2 119%, COc1ccc([N+](=O)[O-])cc1NCc1ccccc1 131% [at 10 µM], Cc1cc(C)c2c(-n3cccc3)c(C(=O)NNS(=O)(=O)c3ccc(F)cc3)sc2n1 109%, CCOC(=O)C1=CC[C@@H](c2ccccc2)N(S(=O)(=O)c2ccc(C)cc2)[C@H]1c1ccc(CC)cc1 153% [at 10 µM], CCN(CC)c1ccc(NC(=O)c2cc(OC)cc(OC)c2)c(C)c1 58.6%, CCOC(=O)c1ccc(NC(=O)N2CCc3ccccc3C2)cc1 223% [at 10 µM], CC1(Cc2ccc(Cl)cc2)C(=O)Nc2c(Cl)ccc(Cl)c21 (configuration not stated) 87.1%, Cc1ccc(OCC(=O)N2CC(C)OC(C)C2)c([N+](=O)[O-])n1 (configuration not stated) 44.5% [at 10 µM], CCOC(=O)C(C)n1cnc2c(nnn2-c2ccc(C)cc2)c1=O (configuration not stated) 43%, COc1ccc2nc3c(cc2c1)c(NC(=O)c1cccs1)nn3CC(C)C 83% [at 10 µM], O=C(NCc1ccccc1)C(c1ccccc1)N(C(=O)c1csnn1)c1ccc(F)cc1 (configuration not stated) 84.8%, O=C(Nc1ccc(Nc2ccncc2)cc1)c1ccc([N+](=O)[O-])cc1 65.5% [at 10 µM], CCC(=O)Nc1ccc2c(c1)OC[C@@H](C)N(C(=O)c1cnccn1)C[C@H](C)[C@H](OC)CN(C)C2=O 30.5%, CO[C@@H]1CN(C)C(=O)c2cc(NC(=O)c3ccc(Oc4ccccc4)cc3)ccc2OC[C@@H](C)NC[C@@H]1C 62.6%, CCC(=O)N1C[C@H](C)[C@@H](OC)CN(C)C(=O)c2ccc(NC(=O)Nc3ccccc3)cc2OC[C@@H]1C 29.8%, CCOC(=O)C1(N(CC)CC)Sc2cc(C)ccc2NC1=O (configuration not stated) 115%, CC(=O)Nc1sc2c(c1-c1nc3ccccc3s1)CN(C(C)C)CC2 174%, C[C@@H]1CN([C@H](C)CO)C(=O)CCCn2nncc2CO[C@H]1CN(C)C(=O)C1CC1 49.1%, O=C(Cc1ccccc1)Nc1ccc(NC(=O)c2ccco2)nc1 95.1% [at 10 µM], CC(=O)C1=CCC(c2cccc3ccccc23)N(S(=O)(=O)c2ccc(C)cc2)C1 (configuration not stated) 37.8%, CCOC(=O)N1CCN(C(=O)C(NS(=O)(=O)c2cccc3nsnc23)c2ccccc2)CC1 (configuration not stated) 46%, Cc1cccc(CS(=O)(=O)c2ncc(Cl)c(C(=O)Nc3ccc(F)cc3)n2)c1 41% [at 10 µM], O=C(COC(=O)c1ccco1)NCc1ccc2c(c1)OCO2 35.4%, COc1ccc(C2CC(=O)N(C)c3ccccc3S2)cc1 (configuration not stated) 72.4%, CC1(C)CCCN(C(=O)N2c3ccccc3Sc3ccccc32)C1 99.6% [at 10 µM], Cc1ccc(S(=O)(=O)CCSC(=N)N)cc1 87.2%, CC(=O)c1ccc(NC(=O)CSCC(=O)Nc2ccc3ccccc3c2)cc1 32.2%, CC1CC1C(=O)OCC(=O)NCc1ccc(Cl)cc1 (configuration not stated) 43.3%, O=C(NCc1ccco1)c1scc2c1OCCO2 30.4%, COc1ccc(CC(=O)OCC(=O)NCc2ccco2)cc1 64.8%, CC1CCCCN1C(=O)/C(=C\c1ccccc1)c1ccccc1 (configuration not stated) 26.4%, CCSc1ccc(NC(=O)c2cccnc2)cc1 210%, CCS(=O)(=O)N[C@H]1C=C[C@H](CC(=O)N2CCCCC2)O[C@H]1CO 46.5%, CC(=O)N(C)C[C@H]1Oc2cc(-c3ccc(C#N)cc3)ccc2S(=O)(=O)N([C@@H](C)CO)C[C@@H]1C 25.3%, C[C@H]1CN([C@@H](C)CO)S(=O)(=O)c2ccc(-c3cncnc3)cc2O[C@H]1CN(C)C(=O)CN(C)C 47.6% [at 10 µM], COc1ccc(S(=O)(=O)Nc2ccc3c(c2)C(=O)N([C@@H](C)CO)C[C@@H](C)[C@H](CN(C)S(=O)(=O)c2ccc(Cl)cc2)OCCCC[C@H](C)O3)cc1 38.2% [at 10 µM], COc1cc(CN2CC3(CCN(S(=O)(=O)c4cccs4)CC3)c3c(n(C)c4cc(OC)ccc34)[C@H]2CO)cc(OC)c1 49.9%, O=S(=O)(c1cccc(F)c1)N1CCN(Cc2cc3c(cc2Br)OCCO3)CC1 201%, Cc1ccc(-n2cccn2)c(CN2CCCC(C(=O)c3sccc3C)C2)c1 (configuration not stated) 61.7%, CCCNC(=O)[C@H]1[C@H](CO)[C@H]2Cn3c(ccc(-c4ccccc4)c3=O)[C@H]2N1C(=O)C1CC1 37.3%, Cc1cc2c(cc1S(=O)(=O)N1CCc3ccccc31)NC(=O)CO2 75.4%, CCOc1ccccc1N(C)C(=O)C1CCN(S(=O)(=O)c2cccc3nonc23)CC1 65.8%
